Drawing on ChEMBL document CHEMBL1961873, “Compounds: GSK PKIS; Assays: Nanosyn kinase panel” (2012), this text covers inhibition for ten compounds.

Assay [1] has as its target Dual specificity protein kinase CLK3 (Homo sapiens) (UniProt P49761). The conditions noted are these: at 1 µM.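 Note: each value is the mean inhibition of CLK3.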
Assay [2] addresses Dual specificity tyrosine-phosphorylation-regulated kinase 1A (Homo sapiens) (UniProt Q13627). The conditions noted are these: at 0.1 µM.
For assay [3] the target is unchanged. The conditions noted are these: at 1 µM.
The target in assay [4] is Dual specificity tyrosine-phosphorylation-regulated kinase 1B (Homo sapiens) (UniProt Q9Y463). Particulars: at 0.1 µM.
Assay [5] has the same target. The conditions noted are these: at 1 µM.
For assay [6], the target named is T1, Dual specificity tyrosine-phosphorylation-regulated kinase 2 (Homo sapiens) (UniProt Q92630).
T1 sequence (whole entry): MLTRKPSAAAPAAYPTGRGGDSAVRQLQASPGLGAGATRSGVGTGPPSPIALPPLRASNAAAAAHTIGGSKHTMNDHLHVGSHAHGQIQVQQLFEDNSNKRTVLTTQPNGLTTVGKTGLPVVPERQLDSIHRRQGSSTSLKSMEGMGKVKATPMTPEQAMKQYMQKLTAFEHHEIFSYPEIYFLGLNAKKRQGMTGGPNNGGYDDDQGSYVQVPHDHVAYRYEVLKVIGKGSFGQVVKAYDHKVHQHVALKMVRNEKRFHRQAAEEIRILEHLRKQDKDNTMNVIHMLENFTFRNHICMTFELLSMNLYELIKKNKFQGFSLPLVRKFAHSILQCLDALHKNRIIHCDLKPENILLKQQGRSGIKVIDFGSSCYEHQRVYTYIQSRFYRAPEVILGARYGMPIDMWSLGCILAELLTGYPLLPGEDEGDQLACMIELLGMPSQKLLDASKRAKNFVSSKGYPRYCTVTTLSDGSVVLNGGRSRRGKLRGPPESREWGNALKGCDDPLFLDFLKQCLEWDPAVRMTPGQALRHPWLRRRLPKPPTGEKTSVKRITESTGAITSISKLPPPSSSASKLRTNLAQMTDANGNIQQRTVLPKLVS
Particulars: at 0.1 µM.

Assay [7] concerns the target T1, Dual specificity tyrosine-phosphorylation-regulated kinase 2 (Homo sapiens). The conditions noted are these: at 1 µM.
The target of assay [8] is Glycogen synthase kinase-3 alpha (Homo sapiens) (UniProt P49840). The conditions noted are these: at 0.1 µM.
Assay [9] shares this target. Particulars: at 1 µM.
Assay [10] concerns the target Glycogen synthase kinase-3 beta (Homo sapiens) (UniProt P49841). The conditions noted are these: at 0.1 µM.
For assay [11] the target is unchanged. The conditions noted are these: at 1 µM.
For assay [12], the target named is Homeodomain-interacting protein kinase 1 (Homo sapiens) (UniProt Q86Z02). Particulars: at 0.1 µM.
The target is the same in assay [13]. Particulars: at 1 µM.
Assay [14] addresses T2, Homeodomain-interacting protein kinase 4 (Homo sapiens) (UniProt Q8NE63).
T2 sequence (whole entry): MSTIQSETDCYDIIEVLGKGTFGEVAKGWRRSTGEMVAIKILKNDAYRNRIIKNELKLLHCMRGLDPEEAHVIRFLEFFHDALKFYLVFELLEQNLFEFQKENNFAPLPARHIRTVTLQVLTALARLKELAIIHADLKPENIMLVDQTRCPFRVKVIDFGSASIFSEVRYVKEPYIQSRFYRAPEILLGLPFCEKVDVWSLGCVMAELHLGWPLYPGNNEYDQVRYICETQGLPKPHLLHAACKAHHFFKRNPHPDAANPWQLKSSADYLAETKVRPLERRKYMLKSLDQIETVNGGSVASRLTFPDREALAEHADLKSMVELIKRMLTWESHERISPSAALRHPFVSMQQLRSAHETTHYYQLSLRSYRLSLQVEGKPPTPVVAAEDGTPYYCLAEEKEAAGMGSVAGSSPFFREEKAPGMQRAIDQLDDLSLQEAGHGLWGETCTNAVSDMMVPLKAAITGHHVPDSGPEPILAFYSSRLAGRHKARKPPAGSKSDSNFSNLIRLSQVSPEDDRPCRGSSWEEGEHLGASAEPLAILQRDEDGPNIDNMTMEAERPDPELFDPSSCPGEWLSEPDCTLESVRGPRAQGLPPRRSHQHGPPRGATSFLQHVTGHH
The conditions noted are these: at 0.1 µM.

The target of assay [15] is T2, Homeodomain-interacting protein kinase 4 (Homo sapiens). Particulars: at 1 µM.
For assay [16], the target named is Mitogen-activated protein kinase 9 (Homo sapiens) (UniProt P45984). Particulars: at 0.1 µM.
For assay [17] the target is unchanged. Particulars: at 1 µM.
The target of assay [18] is Mitogen-activated protein kinase 1 (Homo sapiens) (UniProt P28482). Particulars: at 0.1 µM.
Assay [19] has the same target. Particulars: at 1 µM.
Assay [20] has as its target Mitogen-activated protein kinase 3 (Homo sapiens) (UniProt P27361). The conditions noted are these: at 0.1 µM.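 Note: each value is a mean inhibition figure.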

Sequence of Homeodomain-interacting protein kinase 1 (Homo sapiens) (Q86Z02 whole entry, looked up): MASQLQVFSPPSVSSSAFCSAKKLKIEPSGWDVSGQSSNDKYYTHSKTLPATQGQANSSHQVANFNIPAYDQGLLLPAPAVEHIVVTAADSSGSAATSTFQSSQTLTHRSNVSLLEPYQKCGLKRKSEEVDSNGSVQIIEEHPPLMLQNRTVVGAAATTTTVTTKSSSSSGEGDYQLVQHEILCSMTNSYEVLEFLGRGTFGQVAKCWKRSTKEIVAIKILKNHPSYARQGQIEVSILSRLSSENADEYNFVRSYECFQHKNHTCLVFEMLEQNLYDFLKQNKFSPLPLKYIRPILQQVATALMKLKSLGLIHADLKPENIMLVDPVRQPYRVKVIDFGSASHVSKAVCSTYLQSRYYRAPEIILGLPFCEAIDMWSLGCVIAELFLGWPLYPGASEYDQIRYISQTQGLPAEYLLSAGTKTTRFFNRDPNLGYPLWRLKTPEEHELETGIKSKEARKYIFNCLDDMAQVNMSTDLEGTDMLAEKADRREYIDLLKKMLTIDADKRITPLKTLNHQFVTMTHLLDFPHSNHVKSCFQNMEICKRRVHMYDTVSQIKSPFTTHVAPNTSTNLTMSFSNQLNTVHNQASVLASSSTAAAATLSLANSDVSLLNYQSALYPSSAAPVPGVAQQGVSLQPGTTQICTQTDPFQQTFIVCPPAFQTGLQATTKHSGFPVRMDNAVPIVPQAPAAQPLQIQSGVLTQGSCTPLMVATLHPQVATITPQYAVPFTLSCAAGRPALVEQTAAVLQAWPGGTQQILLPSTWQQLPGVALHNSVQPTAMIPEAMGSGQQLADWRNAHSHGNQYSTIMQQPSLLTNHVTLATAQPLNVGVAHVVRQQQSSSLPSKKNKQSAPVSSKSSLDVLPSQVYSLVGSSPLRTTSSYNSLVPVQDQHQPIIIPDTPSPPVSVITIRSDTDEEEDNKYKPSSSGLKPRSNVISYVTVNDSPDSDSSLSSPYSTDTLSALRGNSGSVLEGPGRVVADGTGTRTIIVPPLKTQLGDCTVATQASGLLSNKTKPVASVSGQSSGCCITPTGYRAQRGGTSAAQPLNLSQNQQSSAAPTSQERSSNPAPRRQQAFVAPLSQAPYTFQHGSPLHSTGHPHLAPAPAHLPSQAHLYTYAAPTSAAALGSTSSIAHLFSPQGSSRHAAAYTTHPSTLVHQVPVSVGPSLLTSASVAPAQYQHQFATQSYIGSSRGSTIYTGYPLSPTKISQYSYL
Sequence of Glycogen synthase kinase-3 beta (Homo sapiens) (P49841 whole entry, looked up): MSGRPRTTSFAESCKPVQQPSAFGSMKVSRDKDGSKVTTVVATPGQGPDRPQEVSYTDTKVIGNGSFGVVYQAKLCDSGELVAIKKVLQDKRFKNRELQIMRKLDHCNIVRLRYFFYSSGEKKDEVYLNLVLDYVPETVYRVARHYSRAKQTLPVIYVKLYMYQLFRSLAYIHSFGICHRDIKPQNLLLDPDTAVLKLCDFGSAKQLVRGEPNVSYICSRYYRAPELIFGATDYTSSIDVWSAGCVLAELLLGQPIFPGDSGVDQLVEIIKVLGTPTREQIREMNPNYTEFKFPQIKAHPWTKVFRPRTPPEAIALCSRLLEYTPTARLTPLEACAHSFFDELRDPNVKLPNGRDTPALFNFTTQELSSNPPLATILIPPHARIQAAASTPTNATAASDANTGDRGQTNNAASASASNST
Sequence of Mitogen-activated protein kinase 1 (Homo sapiens) (P28482 whole entry): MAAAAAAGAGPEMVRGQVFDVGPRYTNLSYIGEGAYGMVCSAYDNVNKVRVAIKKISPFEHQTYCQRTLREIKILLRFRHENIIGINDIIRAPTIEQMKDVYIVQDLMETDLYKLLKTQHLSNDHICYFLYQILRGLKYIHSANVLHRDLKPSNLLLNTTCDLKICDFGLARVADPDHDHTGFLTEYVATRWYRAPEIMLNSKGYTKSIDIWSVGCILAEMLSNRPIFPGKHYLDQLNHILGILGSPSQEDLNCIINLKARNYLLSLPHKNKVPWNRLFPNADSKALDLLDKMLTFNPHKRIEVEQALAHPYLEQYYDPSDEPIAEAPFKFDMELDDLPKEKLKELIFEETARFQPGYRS
Sequence of Dual specificity tyrosine-phosphorylation-regulated kinase 1B (Homo sapiens) (Q9Y463 whole entry, looked up): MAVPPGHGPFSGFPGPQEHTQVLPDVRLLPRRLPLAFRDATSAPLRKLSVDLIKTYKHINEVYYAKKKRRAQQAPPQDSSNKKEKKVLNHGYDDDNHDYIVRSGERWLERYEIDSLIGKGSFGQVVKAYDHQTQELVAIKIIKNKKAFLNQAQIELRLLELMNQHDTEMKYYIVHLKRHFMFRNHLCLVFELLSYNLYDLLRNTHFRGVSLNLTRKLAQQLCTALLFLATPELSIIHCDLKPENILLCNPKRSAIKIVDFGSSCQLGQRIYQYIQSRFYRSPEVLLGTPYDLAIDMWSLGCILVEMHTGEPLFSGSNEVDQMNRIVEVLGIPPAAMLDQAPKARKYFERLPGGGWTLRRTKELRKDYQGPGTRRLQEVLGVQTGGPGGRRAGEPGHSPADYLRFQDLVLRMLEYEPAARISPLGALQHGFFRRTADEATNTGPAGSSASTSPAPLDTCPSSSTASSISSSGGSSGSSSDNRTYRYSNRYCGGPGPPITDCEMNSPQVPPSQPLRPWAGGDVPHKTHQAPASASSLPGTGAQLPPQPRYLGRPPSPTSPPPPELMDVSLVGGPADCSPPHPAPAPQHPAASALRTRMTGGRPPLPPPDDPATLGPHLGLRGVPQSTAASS
Sequence of Mitogen-activated protein kinase 3 (Homo sapiens) (P27361 whole entry): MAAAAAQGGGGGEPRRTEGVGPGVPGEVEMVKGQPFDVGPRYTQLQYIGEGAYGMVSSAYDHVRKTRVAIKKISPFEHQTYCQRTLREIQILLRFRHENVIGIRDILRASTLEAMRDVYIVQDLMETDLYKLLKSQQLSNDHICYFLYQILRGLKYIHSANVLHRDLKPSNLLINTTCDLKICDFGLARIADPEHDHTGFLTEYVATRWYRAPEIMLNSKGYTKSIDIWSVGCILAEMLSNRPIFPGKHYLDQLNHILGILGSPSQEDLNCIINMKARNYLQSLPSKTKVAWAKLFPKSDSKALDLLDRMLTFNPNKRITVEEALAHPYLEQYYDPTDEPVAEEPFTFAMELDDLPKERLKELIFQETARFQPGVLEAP
Sequence of Dual specificity protein kinase CLK3 (Homo sapiens) (P49761 whole entry, looked up): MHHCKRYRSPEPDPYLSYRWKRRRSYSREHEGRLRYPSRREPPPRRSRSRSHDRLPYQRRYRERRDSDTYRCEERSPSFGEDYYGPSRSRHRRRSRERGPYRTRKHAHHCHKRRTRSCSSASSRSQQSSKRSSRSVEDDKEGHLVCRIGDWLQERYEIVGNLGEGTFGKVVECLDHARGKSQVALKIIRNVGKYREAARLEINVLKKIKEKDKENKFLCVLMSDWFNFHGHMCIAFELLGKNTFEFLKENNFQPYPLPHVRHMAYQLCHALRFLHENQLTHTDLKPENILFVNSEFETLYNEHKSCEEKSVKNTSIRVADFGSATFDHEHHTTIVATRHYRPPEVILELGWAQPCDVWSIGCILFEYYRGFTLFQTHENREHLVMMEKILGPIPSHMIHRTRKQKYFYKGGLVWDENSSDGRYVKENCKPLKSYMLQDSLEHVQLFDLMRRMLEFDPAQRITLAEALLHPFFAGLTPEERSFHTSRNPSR
Sequence of Mitogen-activated protein kinase 9 (Homo sapiens) (P45984 whole entry, looked up): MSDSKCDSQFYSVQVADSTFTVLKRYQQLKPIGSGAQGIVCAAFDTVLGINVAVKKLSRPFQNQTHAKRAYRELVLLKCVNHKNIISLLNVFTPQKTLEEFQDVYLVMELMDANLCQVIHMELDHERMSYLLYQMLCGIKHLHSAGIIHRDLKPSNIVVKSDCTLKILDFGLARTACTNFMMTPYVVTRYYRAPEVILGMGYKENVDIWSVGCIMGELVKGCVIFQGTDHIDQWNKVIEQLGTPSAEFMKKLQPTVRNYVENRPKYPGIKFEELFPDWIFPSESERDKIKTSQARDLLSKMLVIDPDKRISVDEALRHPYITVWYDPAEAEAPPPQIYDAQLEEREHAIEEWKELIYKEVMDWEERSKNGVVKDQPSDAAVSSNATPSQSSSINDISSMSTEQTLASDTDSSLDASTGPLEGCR
Sequence of Glycogen synthase kinase-3 alpha (Homo sapiens) (P49840 2-483 limits assumed): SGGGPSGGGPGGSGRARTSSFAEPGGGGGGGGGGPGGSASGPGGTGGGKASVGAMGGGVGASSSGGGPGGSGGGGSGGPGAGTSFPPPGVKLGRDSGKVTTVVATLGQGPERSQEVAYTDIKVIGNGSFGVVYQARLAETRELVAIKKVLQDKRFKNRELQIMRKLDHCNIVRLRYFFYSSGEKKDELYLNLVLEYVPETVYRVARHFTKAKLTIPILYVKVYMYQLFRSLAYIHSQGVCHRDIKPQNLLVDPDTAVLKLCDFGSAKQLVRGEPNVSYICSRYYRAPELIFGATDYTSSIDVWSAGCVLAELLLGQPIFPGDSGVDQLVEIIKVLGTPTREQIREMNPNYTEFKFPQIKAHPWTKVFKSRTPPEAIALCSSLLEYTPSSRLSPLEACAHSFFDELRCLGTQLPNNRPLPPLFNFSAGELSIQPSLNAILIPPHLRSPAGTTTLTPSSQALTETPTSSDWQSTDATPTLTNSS

On to `CCn1c(-c2nonc2N)nc2c(C#CC(C)(C)O)nc(OC[C@@H](N)c3ccccc3)cc21`, for which the inhibition was 0.8% in assay [1]; -0.38% in assay [2]; 5.33% in [3]; 1.06% in assay [4]; 4.19% in [5]; -1.52% in assay [6]. Moreover, the inhibition was -0.54% in assay [7]; 37.4% in [8]; 78.5% in [9]; 32.1% in [10]; 76% in assay [11]; 1.19% in assay [12]. For the same compound, the inhibition in [13] is 13.3%; in [14], 1.04%; in assay [15], 8.34%; in [16] it was -0.01%; in assay [17], -0.83%; in [18], -1.1%. For the same compound, the inhibition in assay [19] was 3.38%; in assay [20], -3.17%.

Consider `Nc1ncnc2occ(-c3ccc(NC(=O)Nc4cc(C(F)(F)F)cc(C(F)(F)F)c4)cc3)c12`, for which the inhibition in assay [1] was 1.36%; in assay [2] it was 0.09%; in assay [3], 2.4%; in assay [4], 0.19%; in assay [5], 1.76%; in [6], 1.71%. The inhibition in [7] was found to be 2.18%; in [8], 1.22%; in assay [9] it was 5.65%; in assay [10] it was 1.08%; in [11] it was 7.52%; in [12], 0.45%. For the same compound, the inhibition in assay [13] was found to be 11.7%; in assay [14], 14.4%; in assay [15], 63.3%; in assay [16], 2.13%; in [17], 6.77%; in [18], 2.73%. Also, the inhibition stood at 1.95% in [19] and 0.6% in [20].

In the case of `[O-][S+]1CCN(Cc2ccc(-c3ccc4ncnc(Nc5ccc(OCc6ccccc6)c(F)c5)c4c3)o2)CC1`, the inhibition is 11.2% in [1]; 2.61% in [2]; 2.98% in assay [3]; 1.09% in [4]; 1.08% in [5]; 1.63% in [6]. Also, the inhibition in assay [7] is 3.4%; in assay [8] it was 0.27%; in assay [9], 2.88%; in assay [10], -0.3%; in assay [11] it was 1.56%; in [12] it was -3.01%. In addition, the inhibition in [13] was found to be 2.83%; in assay [14], 1.06%; in assay [15], 5.51%; in assay [16] it was 4.53%; in [17], 4.55%; in [18], 0.52%. Moreover, the results for the inhibition in [19] and in assay [20] were 2.92% and 1.89%, respectively.

As to `Cc1nn(C)c2cc(N(C)c3ccnc(Nc4cccc(S(N)(=O)=O)c4)n3)ccc12`, the inhibition in assay [1] is 3.34%; in assay [2] it was 0.4%; in assay [3], 0.86%; in assay [4], -1.86%; in [5], -1.3%; in [6], 2.83%. Moreover, the inhibition is 2.82% in assay [7]; 1.79% in assay [8]; 3.95% in [9]; 0.37% in [10]; 5.82% in [11]; -3.06% in assay [12]. Also, the inhibition in assay [13] is -2.18%; in assay [14] it was -1.56%; in assay [15], 4.09%; in assay [16] it was 3.35%; in assay [17], 10.2%; in assay [18] it was 2.91%. Further, the inhibition was 4.88% in [19] and 2.88% in assay [20].

As for `CCn1c(-c2nonc2N)nc2c(N3CCCC3)nccc21`, the inhibition in assay [1] was 1.31%; in assay [2], 3.13%; in assay [3] it was 8.89%; in assay [4], 2.51%; in [5] it was 6.95%; in [6] it was -1.18%. Moreover, the inhibition in [7] is -1.63%; in [8], 1.82%; in [9], 4.77%; in [10], 2%; in assay [11], 3.59%; in assay [12] it was -0.15%. In addition, the inhibition in assay [13] is 6.29%; in [14], -0.26%; in [15], 2.71%; in assay [16], -4.08%; in assay [17] it was -4.92%; in assay [18], -2.76%. Also, the results for the inhibition in assay [19] and in assay [20] were -3.21% and 0.68%, respectively.

With `COc1cc(C)c(NC(=O)CN(C)C)cc1Nc1nc(Nc2cccc(F)c2C(N)=O)c2cc[nH]c2n1`, the inhibition in [1] came out at 13.2%; in assay [2], 1.71%; in assay [3], 20%; in assay [4] it was 1.59%; in assay [5], 14.8%; in assay [6] it was 2.4%. For the same compound, the inhibition in assay [7] was 5.3%; in assay [8], -0.24%; in assay [9] it was 1.07%; in assay [10], -1.22%; in assay [11], 0.98%; in assay [12], 13.9%. The inhibition turned out to be 60.6% in [13]; 15.9% in [14]; 63.4% in assay [15]; 3.11% in assay [16]; 12.6% in assay [17]; 2.86% in assay [18]. In addition, the results for the inhibition in [19] and in assay [20] were 4.47% and 2.47%, respectively.

Consider `Nc1nc(-c2ccccn2)c(-c2ccc3ncccc3n2)s1`, for which the inhibition in assay [1] came out at 4.76%; in assay [2], 7.05%; in [3] it was 18.3%; in [4], 3.14%; in assay [5], 8.56%; in assay [6], 2.04%. The inhibition in assay [7] stood at 4.58%; in [8] it was 3.86%; in assay [9] it was 12.8%; in [10], 3.76%; in assay [11], 8.29%; in assay [12] it was 4.06%. Moreover, the inhibition in assay [13] turned out to be 10.3%; in assay [14], 3.92%; in assay [15], 10.1%; in [16], 2.16%; in assay [17], 2.28%; in assay [18], 1.86%. The inhibition in assay [19] was 2.54%; in [20], 1.83%.

With `CCn1c(-c2nonc2N)nc2ccncc21`, the inhibition is 0.52% in assay [1]; 0.1% in [2]; 2.88% in [3]; -0.02% in [4]; 0.71% in [5]; 1.94% in assay [6]. Besides, the inhibition in assay [7] was 2.17%; in assay [8], 0.52%; in assay [9], 7.82%; in assay [10], 0.08%; in assay [11], 5.32%; in assay [12], -3.19%. The inhibition in assay [13] was 0.47%; in assay [14], -0.89%; in [15] it was -0.65%; in assay [16], 3.39%; in assay [17], 2.53%; in assay [18], 13.4%. Further, the figures for the inhibition in assay [19] and in [20] were 1.62% and 2.94%, respectively.

For `CS(=O)(=O)CCNCc1nc(-c2ccc3ncnc(Nc4ccc(F)c(Cl)c4)c3c2)cs1`, the inhibition in assay [1] turned out to be 0.43%; in assay [2], 0.63%; in [3], 1.24%; in assay [4], 0.27%; in assay [5], 1.63%; in [6] it was 0.37%. Further, the inhibition stood at 2.12% in assay [7]; 1.3% in assay [8]; 3.03% in [9]; 1.2% in assay [10]; 1.99% in assay [11]; 1.07% in assay [12]. Moreover, the inhibition in assay [13] was determined as 5.32%; in [14] it was 3.32%; in assay [15], 18.8%; in [16], 1.61%; in assay [17], 4.55%; in assay [18], 4.72%. The values for the inhibition in assay [19] and in [20] were 5.04% and 1.63%, respectively.

As to `CN1CCC(C(=O)Nc2n[nH]c3nnc(-c4ccccc4)cc23)CC1`, the inhibition is 2.52% in [1]; 7.11% in assay [2]; 33.9% in assay [3]; 7.12% in [4]; 31.9% in assay [5]; 4.83% in [6]. Further, the inhibition came out at 9.37% in assay [7]; 79.5% in assay [8]; 85.7% in assay [9]; 3.96% in assay [12]; 9.2% in assay [13]; 0.93% in assay [14]. For the same compound, the inhibition in [15] stood at 4.44%; in assay [16], 4.37%; in assay [17], 5.52%; in assay [18] it was 7.18%; in assay [19], 5.71%; in assay [20] it was 5.71%.

The inhibition is the relative decrease from the control value, in per cent.
